The values below come from the supplement of paper PMC4206461.

The test system of the first test is Pseudomonas aeruginosa PA14 dppA1-A5 penta mutant + pBBR5.DppA1 (PA14_58350). In words: respiration area under curve with compound as sole nitrogen source, 24 h (OmniLog AUC (arbitrary units)); higher = more respiration / better utilisation as nitrogen source, active = 2000 or more. The method, then:
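Biolog Phenotype MicroArray plates PM6-PM8: each di/tripeptide is the sole nitrogen source. Tetrazolium reduction was read in the OmniLog for 24 h at 37°C and summarised as area under the respiration curve (arbitrary units). Values below 2000 count as no respiration. Strain is the SBP penta mutant complemented with DppA1 on a plasmid under its native promoter. Lys/His/Cys peptides are excluded.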
Turning to `CC(C)[C@H](NC(=O)CN)C(=O)O` (plate: PM6), the “respiration area under curve” value was 1820 (inactive). On to `N[C@@H](Cc1c[nH]c2ccccc12)C(=O)N[C@@H](Cc1ccc(O)cc1)C(=O)O` (plate: PM7), for which the “respiration area under curve” value is 292 (inactive). Still for that read-out and setting: the result for `N[C@@H](CC(=O)O)C(=O)N[C@@H](CCC(=O)O)C(=O)O` (plate: PM6) reads 437 (inactive); that for `C[C@H](NC(=O)[C@@H](N)CCCN=C(N)N)C(=O)O` (plate: PM6), 8610 (active); that for `CC(C)[C@H](N)C(=O)N[C@H](C(=O)O)C(C)C` (plate: PM7), 6680 (active). Still for that read-out and setting: the same measure for `C[C@@H](O)[C@H](N)C(=O)N[C@@H](Cc1ccccc1)C(=O)O` (plate: PM8): 6440 (active).

The next test relates to Pseudomonas aeruginosa PA14 wild type. The test is described as above. Here is the method:
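Biolog Phenotype MicroArray plates PM6-PM8: each di/tripeptide is the sole nitrogen source (IF-0 medium with succinate/ferric citrate and dye mix A). Tetrazolium reduction was read in the OmniLog every 15 min for 24 h at 37°C and summarised as area under the respiration curve (arbitrary units). The paper counts values below 2000 as no respiration and above 8000 as solid respiration. Replicate datasets are averaged.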
`C[C@H](NC(=O)CCN)C(=O)O` (plate: PM8): the “respiration area under curve” value was 6440 (active). For the molecule `N[C@@H](Cc1ccccc1)C(=O)N1CCC[C@H]1C(=O)O` (plate: PM7), the “respiration area under curve” value is 11400 (active). On the same count and under the same terms, the result for `NC(=O)CC[C@H](NC(=O)[C@@H](N)CCC(N)=O)C(=O)O` (plate: PM6) reads 8430 (active); that for `CC(C)[C@H](NC(=O)CN)C(=O)O` (plate: PM6), 4270 (active). Still for that read-out and setting: the result for `N[C@@H](Cc1c[nH]c2ccccc12)C(=O)N[C@@H](Cc1ccc(O)cc1)C(=O)O` (plate: PM7) reads 1070 (inactive).

For the molecule `C[C@H](NC(=O)[C@@H](N)[C@@H](C)O)C(=O)O` (plate: PM7), the “respiration area under curve” value is 10500 (active). On the same count and under the same terms, the same measure for `NC(=O)CC[C@H](NC(=O)[C@@H](N)CCCN=C(N)N)C(=O)O` (plate: PM6): 9850 (active); for `CC[C@H](C)[C@H](NC(=O)[C@@H](N)Cc1ccccc1)C(=O)O` (plate: PM7): 8390 (active).
